In PubChem BioAssay (NCI) one finds growth data, which are given here for eight compounds.

Compounds without any hit were thinned out: in the full panel of roughly 83,000, 20% have a hit.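 Interpretation: 100, growth as untreated; towards 0, rising growth inhibition; 0, no net growth; 0 to -100, cell death. Compounds scoring below 10 were considered active.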 Values without a mark were called inactive. Activity calls are given as the source filed them.

Some test systems named below: NCI-H23 lung; NCI-H226 lung; NCI-H322M lung; HOP-62 NSCLC; NCI-H460 lung; HOP-92 NSCLC; NCI-H522 lung; A549/ATCC NSCLC; 786-0 renal; COLO 205 colon; DU-145 prostate; K-562 leukemia; MALME-3M melanoma; MDA-MB-231 breast; RXF 393 renal; SF-268 CNS; SF-295 CNS; SF-539 CNS; UACC-257 melanoma; M14 melanoma.
Test in all cases: NCI-60 one-dose screen, 48 h (100 = growth as untreated, 0 = no growth, -100 = all killed)
What all share (settings): 10 µM unless noted

For the compound `Ic1ccc(Nc2nc3nonc3nc2Nc2ccc(I)cc2)cc1`, the growth was 1.49% (active) with NCI-H23 lung; 0.546% (active) in the experiment with NCI-H226 lung; 10.9% with NCI-H322M lung; -18.3% (active) with HOP-62 NSCLC; 3.11% (active) in the experiment on NCI-H460 lung; -16.4% (active) in the experiment with HOP-92 NSCLC. Further, the growth in the experiment on NCI-H522 lung is -20.2% (active); in the experiment on A549/ATCC NSCLC it was 4.13% (active); with 786-0 renal it was 8.27% (active); in the experiment on COLO 205 colon, -62.7% (active); in the experiment on DU-145 prostate it was 22.7%; in the experiment with K-562 leukemia it was 4.38% (active). For the same compound, the growth in the experiment with MALME-3M melanoma was -17.9% (active); in the experiment on MDA-MB-231 breast, -5.93% (active); in the experiment with RXF 393 renal it was -0.305% (active); in the experiment on SF-268 CNS, 20.8%; with SF-295 CNS it was -47.6% (active); in the experiment with SF-539 CNS, 17%. For the same compound, the growth in the experiment on UACC-257 melanoma was -29.7% (active); in the experiment with M14 melanoma, 2.71% (active).

For `Cc1nc(N/N=C/c2cn(-c3ccccc3)nc2-c2cc3ccccc3oc2=O)sc1N=Nc1ccccc1`, the growth in the experiment with NCI-H23 lung was 93.7%; with NCI-H226 lung it was 95.4%; in the experiment on NCI-H322M lung it was 104%; in the experiment with HOP-62 NSCLC, 66%; in the experiment with NCI-H460 lung, 99.7%; in the experiment with HOP-92 NSCLC it was 97.1%. Moreover, the growth with NCI-H522 lung was 66.2%; with A549/ATCC NSCLC, 96.6%; in the experiment on 786-0 renal it was 97.3%; with COLO 205 colon it was 105%; with DU-145 prostate, 105%; with K-562 leukemia, 34%. Also, the growth is 89.6% in the experiment with MALME-3M melanoma; 87.7% in the experiment on MDA-MB-231 breast; 94.6% in the experiment on RXF 393 renal; 94.9% in the experiment on SF-268 CNS; 81.6% in the experiment on SF-295 CNS; 87.7% in the experiment with SF-539 CNS. The figures for the growth in the experiment on UACC-257 melanoma and in the experiment with M14 melanoma were 94.5% and 70.7%, respectively.

With `Cc1ccc(NC(=O)c2sc3nc(C)c(C(O)c4ccccc4)cc3c2N)cc1` (stereo not given), the growth in the experiment with NCI-H23 lung was 26.4%; with NCI-H226 lung, 57.4%; in the experiment with NCI-H322M lung, 56.8%; with HOP-62 NSCLC it was 31.2%; in the experiment with NCI-H460 lung, 2.88% (active); with HOP-92 NSCLC, 58.8%. Further, the growth is 7.09% (active) in the experiment on NCI-H522 lung; 22.7% in the experiment with A549/ATCC NSCLC; 40.3% with 786-0 renal; -15.8% (active) with COLO 205 colon; 23.9% in the experiment on DU-145 prostate; 6.23% (active) with K-562 leukemia. The growth was 49.1% in the experiment on MALME-3M melanoma; 15.9% in the experiment on MDA-MB-231 breast; 39.3% with RXF 393 renal; 49.5% with SF-268 CNS; 4.89% (active) with SF-295 CNS; -4.25% (active) in the experiment with SF-539 CNS. Besides, the growth in the experiment on UACC-257 melanoma is 60.2%; in the experiment on M14 melanoma, 16.3%.

For `CN1CCN(Cc2ccc(NC(=O)c3cncc(C#Cc4cnc(N)cc4C#N)c3)cc2C(F)(F)F)CC1`, the growth was 15.3% with NCI-H23 lung; 7.61% (active) in the experiment on NCI-H226 lung; 17% in the experiment with NCI-H322M lung; 12.1% with HOP-62 NSCLC; 7.15% (active) with NCI-H460 lung; -5.52% (active) in the experiment with HOP-92 NSCLC. The growth in the experiment with NCI-H522 lung is 9.51% (active); with A549/ATCC NSCLC it was 19.2%; in the experiment with 786-0 renal it was 24.9%; in the experiment with COLO 205 colon, -31.2% (active); in the experiment with DU-145 prostate, 21.1%; in the experiment on K-562 leukemia, 15.9%. Besides, the growth with MALME-3M melanoma was -4.04% (active); with MDA-MB-231 breast, 6.83% (active); with RXF 393 renal, 13.4%; in the experiment with SF-268 CNS, 23.5%; with SF-295 CNS, 24.5%; in the experiment on SF-539 CNS it was -12% (active). The growth was 3.84% (active) in the experiment on UACC-257 melanoma and -23.1% (active) in the experiment on M14 melanoma.

`COc1c2c(cc3c1C(=O)N[C@@H]1[C@@H](O)[C@@H](O)[C@H](O)C[C@@H]31)OCCO2`: the growth was 104% in the experiment on NCI-H23 lung; 92.6% with NCI-H226 lung; 93.5% with NCI-H322M lung; 99.9% with HOP-62 NSCLC; 109% in the experiment with NCI-H460 lung; 91.6% in the experiment on HOP-92 NSCLC. In addition, the growth is 93.4% with NCI-H522 lung; 96.5% in the experiment on A549/ATCC NSCLC; 97.4% with 786-0 renal; 103% in the experiment on COLO 205 colon; 107% with DU-145 prostate; 95.6% with K-562 leukemia. In addition, the growth in the experiment on MALME-3M melanoma was 106%; with MDA-MB-231 breast it was 109%; in the experiment on RXF 393 renal it was 102%; with SF-268 CNS, 97.9%; in the experiment with SF-295 CNS it was 99.6%; in the experiment with SF-539 CNS it was 106%. For the same compound, the growth with UACC-257 melanoma was 98.8%; in the experiment with M14 melanoma it was 105%.

Take `COc1ccc(/C=C(\C(=O)NCc2cccnc2)S(=O)(=O)c2ccccc2)cc1OC`: the growth in the experiment on NCI-H23 lung was 37.1%; with NCI-H226 lung, 74.6%; in the experiment on NCI-H322M lung, 41.3%; in the experiment on HOP-62 NSCLC, 50.7%; in the experiment with NCI-H460 lung it was 14.7%; in the experiment with HOP-92 NSCLC, 43.5%. Further, the growth with NCI-H522 lung was -4.24% (active); in the experiment on A549/ATCC NSCLC, 45.7%; with 786-0 renal, 20.8%; in the experiment with COLO 205 colon, 30.2%; in the experiment with DU-145 prostate, 5.77% (active); with K-562 leukemia, 8.68% (active). The growth with MALME-3M melanoma was 48%; in the experiment with MDA-MB-231 breast it was 22.8%; in the experiment on RXF 393 renal it was 15.5%; in the experiment with SF-268 CNS, 29.1%; with SF-295 CNS it was 57.8%; in the experiment on SF-539 CNS, 15.3%. Also, the growth was 44.7% in the experiment on UACC-257 melanoma and 28.8% with M14 melanoma.

For the compound `CC1(C)CC(=O)C2=C(C1)C(c1ccc(Cl)cc1)n1ncc(C#N)c1N2` (stereo not given), the growth is 99.6% with NCI-H23 lung; 94.8% in the experiment on NCI-H226 lung; 90.9% with NCI-H322M lung; 104% in the experiment with HOP-62 NSCLC; 106% with NCI-H460 lung; 99.3% in the experiment with HOP-92 NSCLC. Also, the growth with NCI-H522 lung is 85.7%; in the experiment on A549/ATCC NSCLC, 101%; in the experiment on 786-0 renal it was 98.9%; in the experiment with COLO 205 colon, 109%; with DU-145 prostate, 108%; in the experiment on K-562 leukemia, 106%. For the same compound, the growth is 102% with MALME-3M melanoma; 93.6% with MDA-MB-231 breast; 107% in the experiment on RXF 393 renal; 103% with SF-268 CNS; 101% with SF-295 CNS; 87.6% with SF-539 CNS. The figures for the growth with UACC-257 melanoma and with M14 melanoma were 101% and 108%, respectively.

`Cc1cccc(N2C(=O)/C(=C/C(Cl)=C/c3ccc([N+](=O)[O-])cc3)SC2=S)c1C`: the growth in the experiment on NCI-H23 lung is 10.4%; in the experiment on NCI-H226 lung, -38.1% (active); with NCI-H322M lung it was 82.2%; in the experiment on HOP-62 NSCLC, 17.2%; with NCI-H460 lung it was 21%; in the experiment with HOP-92 NSCLC, -28.1% (active). In addition, the growth in the experiment on NCI-H522 lung is -29.3% (active); in the experiment with A549/ATCC NSCLC, 22.6%; in the experiment with 786-0 renal, 1.63% (active); with COLO 205 colon it was -31.9% (active); in the experiment with DU-145 prostate, 27.3%; in the experiment with K-562 leukemia, 3.9% (active). Further, the growth in the experiment with MALME-3M melanoma is -8.54% (active); with MDA-MB-231 breast it was -6.22% (active); in the experiment with RXF 393 renal, -33.6% (active); with SF-268 CNS, 40.5%; in the experiment on SF-295 CNS, 22.3%; in the experiment with SF-539 CNS it was -3.16% (active). Also, the results for the growth in the experiment on UACC-257 melanoma and with M14 melanoma were 14.3% and 22.5%, respectively.
